# SENP8 block-1: blocks human SENP8 cleavage of Nedd8 substrate; Q96LD8; recombinant SENP8, Nedd8 substrate fluorescence; inhibition, % at 20 µM; 0.64% of 360,000 active; AID 602440; in the data active = inhibition mostly above about 40%, no sharp cut-off; inactive = mostly below about 27%
# Target sequence (Q96LD8 whole entry, looked up): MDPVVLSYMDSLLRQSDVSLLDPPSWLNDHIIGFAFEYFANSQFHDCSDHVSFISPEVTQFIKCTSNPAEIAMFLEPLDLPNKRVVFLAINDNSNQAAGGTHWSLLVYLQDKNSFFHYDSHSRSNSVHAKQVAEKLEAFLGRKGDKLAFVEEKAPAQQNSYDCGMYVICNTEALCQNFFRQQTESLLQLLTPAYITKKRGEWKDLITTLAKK
# SENP6 block: inhibitors of human SENP6 protease. Q9GZR1. AID 2599. 1.8% of 330,000 active. inhibition, % at 10 µM. Recombinant SENP6 catalytic domain, aminoluciferin luminescence;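 active = inhibition above about 50% at the single tested dose, limit read from the data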;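 note: plate controls were DMSO wells with enzyme for no effect and DMSO wells lacking enzyme for full effect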
# Target sequence (Q9GZR1 628-1112 limits assumed): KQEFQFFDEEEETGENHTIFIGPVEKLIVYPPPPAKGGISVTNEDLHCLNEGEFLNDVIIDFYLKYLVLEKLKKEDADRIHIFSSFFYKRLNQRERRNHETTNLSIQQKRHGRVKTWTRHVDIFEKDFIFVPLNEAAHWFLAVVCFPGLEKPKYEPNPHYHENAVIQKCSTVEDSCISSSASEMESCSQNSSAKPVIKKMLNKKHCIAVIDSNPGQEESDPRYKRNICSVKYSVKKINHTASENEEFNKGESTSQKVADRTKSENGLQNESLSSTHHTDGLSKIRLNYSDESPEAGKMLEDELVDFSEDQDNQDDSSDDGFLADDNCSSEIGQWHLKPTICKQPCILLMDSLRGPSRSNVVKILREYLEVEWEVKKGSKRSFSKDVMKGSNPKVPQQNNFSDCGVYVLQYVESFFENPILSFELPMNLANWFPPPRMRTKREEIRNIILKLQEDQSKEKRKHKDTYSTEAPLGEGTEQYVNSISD
# PPC-1+TRAIL kill: kills PPC-1 cancer cells in the presence of TRAIL | 0.41% of 220,000 active | PPC-1 cells + TRAIL, ATPLite viability luminescence | cell killing (% activity), % at 4 µM or 5 µM;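 active = cell killing above 50% in the first pass at 4 µM, then a duplicate retest at 5 µM averaging 50% or more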;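 note: plate controls were cells with TRAIL plus DMSO for no effect and medium-only wells lacking cells for full effect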
# SENP8 block-2: SENP8 protease inhibition; purified SENP8, Z-RLRGG-aminoluciferin cleavage, luminescence; inhibition, % at 10 µM; 1.2% of 330,000 active; AID 2540; in the data active = inhibition above about 50%
# SENP7 block: SENP7 protease inhibition. recombinant SENP7, Z-RLRGG-aminoluciferin luminescence, 40 min. inhibition, % at 5 µM. 1.5% of 330,000 active. AID 434973;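 active = inhibition above about 50% at the single test dose, limit read from the data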;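 note: plate controls were DMSO with enzyme for no effect and no enzyme buffer wells for full effect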
# C8 TRAIL sens: caspase-8 TRAIL sensitization; NB7+C8 cells + TRAIL, ATPlite viability luminescence; inhibition (viability loss, TRAIL sensitization), % at 10 µM; 1% of 360,000 active;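 active = compounds causing at least 50% loss of cell viability in the single-dose screen, relative to plate controls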
# SENP8 conf: confirmation of human SENP8 protease inhibitors | shares compounds with SENP7 block | inhibition, % at 12.5 µM | 40% of 6,200 active | Recombinant SENP8, Z-RLRGG-aminoluciferin luminescence, 60 min;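 active = mean inhibition across replicates above about 50%, limit read from the data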
# SENP6 confirm: human SENP6 inhibition, confirmed; shares compounds with SENP7 block; recombinant SENP6, Z-RLRGG-aminoluciferin luminescence; inhibition, % at 12.5 µM; 58% of 6,200 active
# SENP7 confirm: human SENP7 inhibition, confirmed | inhibition, % at 12.5 µM | 69% of 6,200 active | shares compounds with SENP7 block | AID 488917 | recombinant SENP7, Z-RLRGG-aminoluciferin luminescence, 40 min
# Casp3 select: inhibits human caspase-3 in SENP selectivity test; 60% of 6,200 active; shares compounds with SENP7 block; inhibition, % at 12.5 µM; purified caspase-3, Z-DEVD-aminoluciferin luminescence, 60 min;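 active = mean inhibition above about 50%, limit read from the data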;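 note: plate controls were enzyme with DMSO for no effect and wells without caspase-3 for full effect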
# SENP luc ctr: counter-screen for SENP inhibitors: luminescence interference. shares compounds with SENP7 block. 39% of 6,200 active. Pre-incubated SENP8/Z-RLRGG-aminoluciferin, luciferase luminescence interference. AID 488919. inhibition, % at 12.5 µM;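 active = mean inhibition above about 50% when retested at one dose, limit read from the data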;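 note: plate controls were DMSO wells with completed reaction for no effect and substrate without enzyme for full effect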
# * = called active by the depositor; . = not tested or not shown. Sampled rows, rich in hits. Any-hit rate of the full collection: about 3%.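 Rule for the calls, unless noted: active = mean inhibition above about 50% in the one-dose retest (limit read from the data); inactive = the rest.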
SMILES,SENP8 block-1,SENP6 block,PPC-1+TRAIL kill,SENP8 block-2,SENP7 block,C8 TRAIL sens,SENP8 conf,SENP6 confirm,SENP7 confirm,Casp3 select,SENP luc ctr
C(/C=C/c1ccccn1)=C\c1ccccc1,-402.3,87.4*,.,80.3*,88.1*,51.1*,24.8,65.6*,90.5*,66.4*,52.5*
COc1ccc(C(=O)Nc2nccs2)cc1OC,-15.8,1.7,28.5,2.8,2.4,-5.5,.,.,.,.,.
C=CCOc1ccc(C2=NOC(C(=O)Nc3ccc4c(c3)OCCO4)C2)cc1 (centres undefined),3.9,-22.4,.,-10.7,-7.9,1.3,.,.,.,.,.
CS(=O)(=O)Cc1ccc(C(=O)Nc2cccc(-c3nc4ccccc4[nH]3)c2)cc1,5.2,78.5*,.,50.4*,66.9*,22.2,59.2*,56.7*,81.4*,62.2*,22.6
Cc1ccccc1/C(N)=N/OC(=O)c1ccc(F)cc1,10.1,73.9*,22.3,60.7*,80.8*,24.2,69.8*,71.6*,93.2*,89.5*,75.4*
O=C(CC1CCCC1)NCCS(=O)(=O)N1CCN(c2ccccc2)CC1,20.7,.,.,.,.,-16.1,.,.,.,.,.
C/C(=N/NC(=O)c1ccccn1)c1ccco1,3.4,66.6*,32.8,62.5*,1.9,54.2*,76.3*,67.0*,90.1*,92.2*,70.6*
Cn1cccc1C(=O)OCc1csc(-c2ccccc2)n1,-7.9,88.1*,17.1,94.1*,99.7*,12.6,-5.6,97.5*,102.2*,92.7*,89.1*
O=C(CCCN1C(=O)S/C(=C/c2ccccc2)C1=S)Nc1ccc(C(=O)O)cc1,12.4,66.0*,.,72.0*,45.1,3.4,11.4,51.6*,71.5*,46.0,19.7
Cc1noc(C)c1C(=O)Nc1nc2ccc(Cl)cc2s1,-48.3,96.2*,.,94.7*,94.0*,6.8,92.1*,95.5*,101.0*,93.2*,65.6*
N#C/C(=C(/O)c1ccco1)c1nc2ccccc2s1,-36.5,90.0*,14.0,81.4*,56.7*,7.5,90.7*,90.7*,99.7*,91.0*,74.4*
Cc1ccc(NC(=O)c2cnccn2)cc1,11.9,14.0,4.2,10.2,20.6,8.9,.,.,.,.,.
Cc1ccccc1N(Cc1cc(=O)[nH]c2ccccc12)C(=O)CCl,4.6,-1.4,.,5.2,-4.4,12.5,.,.,.,.,.
O=C(O)c1ccc(-c2noc(-c3cccc(C(F)(F)F)c3)n2)cc1,13.0,58.4*,.,40.6,3.9,-10.1,53.8*,55.9*,80.1*,55.7*,53.5*
CCOC(=O)[C@@H]1[C@H]2COc3ccccc3[C@H]2N2C(=O)N(c3cccc(F)c3)C(=O)[C@]12C,8.1,-13.5,.,1.8,-5.1,-6.9,.,.,.,.,.
O=C(CCCN1C(=O)/C(=C/c2ccccc2Cl)SC1=S)NCCCN1CCOCC1,22.4,52.3*,.,21.7,20.5,10.3,50.3*,44.2,64.6*,29.6,40.1
NNc1nc2c(-c3ccc(F)cc3)nnn2c2ccccc12,-440.5,97.4*,17.2,92.2*,91.8*,17.9,22.0,80.8*,71.1*,77.8*,30.6
CCOC(=O)N1CCN(C(=O)c2ccc3c(c2)sc2nc(-c4ccc(OC)cc4)cn23)CC1,-165.6,-1.6,-9.1,-1.9,2.4,-0.6,.,.,.,.,.
C(=N\Nc1nc2ccccc2s1)/c1cccs1,-43.8,95.2*,31.5,89.3*,92.8*,20.7,36.8,87.5*,99.7*,71.3*,81.5*
CCCCC1CC2=C(C(=O)OC(C)(C)O2)C(c2ccc(F)cc2)O1 (centres undefined),16.6,.,.,.,.,8.6,.,.,.,.,.
Cc1[nH]nc(Nc2ccc(C(C)C)cc2)c1[N+](=O)[O-],14.7,50.8*,27.7,39.0,15.9,21.8,41.9,38.8,77.3*,24.6,13.4
Cc1c(C(=O)Nc2nc3ccccc3[nH]2)oc2ccc(Br)cc12,-158.4,-27.6,17.5,-3.9,47.7,12.4,.,.,.,.,.
COc1ccccc1Nc1cc2cc(Br)ccc2c(=O)[nH]1,-178.6,98.2*,.,97.4*,95.7*,13.7,86.2*,97.0*,93.6*,86.0*,14.1
Cc1cccc(NCc2nc3ccccc3n2C)c1,15.3,50.3*,21.7,28.5,55.8*,-8.8,41.6,42.2,79.2*,70.6*,56.0*
O=C(Nc1ccccc1O)c1cccc(S(=O)(=O)Nc2ccccc2O)c1,24.0,-15.9,.,-9.8,-6.3,-2.3,.,.,.,.,.
SMILES,SENP8 block-1,SENP6 block,PPC-1+TRAIL kill,SENP8 block-2,SENP7 block,C8 TRAIL sens,SENP8 conf,SENP6 confirm,SENP7 confirm,Casp3 select,SENP luc ctr
CCC(C)COC(=O)c1ccc(C(=O)O)cc1 (centres undefined),26.1,62.3*,16.2,25.7,2.0,-5.7,41.5,45.0,81.2*,85.6*,70.1*
CN=C1S/C(=C\c2ccc(SC)cc2)C(=O)N1C,-146.7,70.0*,.,62.2*,62.4*,1.4,69.1*,67.1*,84.3*,64.6*,46.7
O=C(O)c1ccccc1NSc1ccccc1[N+](=O)[O-],6.4,-17.2,3.5,-8.1,-6.5,-10.0,.,.,.,.,.
C[C@@H]1CN([C@@H](C)CO)C(=O)CCCn2cc(nn2)CO[C@H]1CN(C)S(=O)(=O)c1ccc2ccccc2c1,6.8,.,.,.,.,-2.3,.,.,.,.,.
COc1ccc(NC(=O)c2ccc(C)cc2)cc1,30.3,62.6*,.,26.8,41.0,68.0*,35.4,31.4,70.8*,67.6*,14.4
CCOc1ccc(C)cc1S(=O)(=O)Nc1ccc(Cl)cn1,9.1,-1.8,16.8,7.6,11.0,-12.9,.,.,.,.,.
O=C(Nc1nc2c(s1)C(=O)CCC2)c1ccccc1,-28.8,97.5*,41.9,95.1*,97.0*,27.0,96.7*,97.5*,101.1*,97.2*,95.7*
CC(=O)NS(=O)(=O)c1ccc(NC(=O)CC23CC4CC(CC(Br)(C4)C2)C3)cc1,12.8,-16.0,.,-4.9,11.1,-0.4,.,.,.,.,.
CCN(CC)S(=O)(=O)c1ccc(N2CCOCC2)c(NC(=O)COc2ccc(C#N)cc2)c1,7.5,-5.9,17.9,-0.3,-5.1,12.7,.,.,.,.,.
COc1ccc(C(=O)COC(=O)c2ccccc2O)c(OC)c1,-20.3,50.5*,.,31.1,43.4,13.1,51.4*,43.9,36.8,27.6,29.1
CCOc1cc(C2Nc3ccccc3NC3=C2C(=O)CC(C)(C)C3)ccc1O (centres undefined),15.1,7.5,.,2.4,1.6,-9.6,.,.,.,.,.
COc1ccc(-c2cc3ccc(OCc4nn[nH]n4)cc3oc2=O)cc1OC,-301.4,75.9*,3.6,50.7*,65.2*,3.1,66.8*,66.2*,90.6*,84.8*,72.2*

# Screening results deposited in PubChem by Sanford-Burnham Center for Chemical Genomics.
